Results reported in PubChem BioAssay AID488969 (Vanderbilt High Throughput Screening Facility, 2010).
Over roughly 110,000 compounds, “z-score” has its median near -0.1; the highest 2% begin near 2. Many of the other results were omitted from the sample, so the highest values are more common in it than they were. Calls of active or inactive are those of the source.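 The calls were made as follows: active = z-score in the third read window above 3 or below -3; inactive = the rest.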

target: Metabotropic glutamate receptor 8 (Rattus norvegicus) (UniProt P70579); test: mGluR8 Gi/Go-coupled signaling modulation – cell-based, rat, thallium flux, HTS, primary screen (AID 488969); conditions: HEK293 rat mGluR8, GIRK (G protein-gated inwardly rectifying potassium channel) thallium flux, FluoZin2; at 10 µM; stronger effect = higher value; submaximal glutamate (EC20) added with thallium
Sequence (P70579 whole entry, looked up): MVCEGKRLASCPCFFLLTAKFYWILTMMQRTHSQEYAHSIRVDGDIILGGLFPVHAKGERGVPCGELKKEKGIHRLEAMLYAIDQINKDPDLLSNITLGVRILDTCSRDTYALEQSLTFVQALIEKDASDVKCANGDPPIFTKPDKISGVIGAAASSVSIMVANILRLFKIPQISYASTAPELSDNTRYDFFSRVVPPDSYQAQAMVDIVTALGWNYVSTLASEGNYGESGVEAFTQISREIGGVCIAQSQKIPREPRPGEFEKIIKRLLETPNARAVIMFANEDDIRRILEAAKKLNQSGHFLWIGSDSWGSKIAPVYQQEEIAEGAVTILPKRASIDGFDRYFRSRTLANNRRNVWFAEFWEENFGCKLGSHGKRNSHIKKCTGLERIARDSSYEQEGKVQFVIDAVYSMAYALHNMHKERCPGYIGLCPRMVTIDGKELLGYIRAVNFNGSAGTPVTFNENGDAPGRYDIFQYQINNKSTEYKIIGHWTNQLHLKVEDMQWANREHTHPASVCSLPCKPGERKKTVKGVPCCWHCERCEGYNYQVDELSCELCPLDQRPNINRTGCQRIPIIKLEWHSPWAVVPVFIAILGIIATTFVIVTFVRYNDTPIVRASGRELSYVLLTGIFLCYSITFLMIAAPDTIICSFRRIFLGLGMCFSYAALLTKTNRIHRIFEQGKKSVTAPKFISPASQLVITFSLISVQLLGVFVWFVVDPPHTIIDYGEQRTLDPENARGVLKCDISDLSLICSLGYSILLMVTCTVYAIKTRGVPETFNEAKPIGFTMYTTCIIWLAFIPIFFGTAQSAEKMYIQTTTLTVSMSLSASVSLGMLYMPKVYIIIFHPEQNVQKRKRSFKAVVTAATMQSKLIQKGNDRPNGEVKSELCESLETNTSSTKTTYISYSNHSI

SMILES	z-score
O=C(Nc1ccccc1)c1sc(Cl)nc1-c1ccccc1	-0.405
Cn1c(SCC(=O)c2cc3ccccc3o2)nnc1-c1ccccc1	4.93 (active)
Cc1nc2sccn2c(=O)c1Br	0.0767
CCOC(=O)C1=C(N)c2ccccc2CC1C(C)C (stereo not given)	-0.175
O=C(CCSc1ccccc1)N1CCN(C(=O)c2ccco2)CC1	-0.515
CC(C)Cc1nc(N2CCOCC2)c(C#N)c2c1COC(C)(C)C2	2.42
CCn1cc(C2=NCCO2)c2ccccc21	2.2
COc1ccc(S(=O)(=O)N(C)CC(=O)NCc2ccco2)cc1	-0.29
Cc1sc2nc(C(C)C)nc(SCC(=O)NCc3ccco3)c2c1C	17 (active)
Cc1cc(C)n(-c2nc3ccccc3nc2N2CCN(C(=O)c3ccc(Cl)cc3)CC2)n1	-1.16
CCOCC(=O)Nc1nnc(C)s1	1.02
O=c1[nH]c2cccnc2n1Cc1ccccc1	-0.166
N#Cc1ccccc1NC(=O)CNc1ccc(Cl)c(C(F)(F)F)c1	2.38
Cc1cccc(C(=O)Nc2nc(C)c(C(=O)Nc3ccc4c(c3)CCC4)s2)c1	-0.0981
Cc1ccc(/C=N/n2c(C3CCCCC3)n[nH]c2=S)s1	0.644
O=C1NC(=Nc2ccccc2)S/C1=C\C=C\c1ccco1	0.075
COc1ccc(NC(=O)N2CCc3ccccc32)cc1	0.323
N=c1sccn1CC(=O)Nc1cccc2ccccc12	-0.00239
O=C(Cc1ccccc1)N/N=C/c1ccc(OCC(=O)Nc2ccccc2)cc1	-0.147
COc1ccc(-n2c(C)nc3cc(C(=O)NCc4ccc5c(c4)OCO5)ccc32)cc1	-0.347
S=C(Nc1ccc(Cl)cc1)N1CCCC1	0.113
O=S(=O)(c1ccccc1)n1nc(-c2ccccc2)nc1NCc1ccco1	-0.0427

SMILES	z-score
Cc1cc(C)c2oc(-c3ccc(C)c(NC(=S)NC(=O)/C=C/c4ccco4)c3)nc2c1	-0.0423
CCN(CC)CCCNC(=O)c1ccc(Cl)c(S(=O)(=O)Nc2ccccc2OC)c1	-0.0127
CCC1CCCCN1C(=O)CSc1nnc(-c2cccs2)o1 (stereo not given)	0.801
CCc1cc(C(N)=O)c(NC(=O)c2ccc(OC)cc2)s1	3.98 (active)
CC(=O)N1C(=O)c2cccc3cccc(c23)C(=O)N1C(C)=O	0.73
CNc1nc(Cl)nc(NC(C)(C)C)n1	7.77 (active)
CCOC(=O)/C(N=Nc1c(Br)cc(Br)cc1Br)=C(\C)O	0.239
CCCCc1ccc(S(=O)(=O)NCCc2ccncc2)cc1	0.298
Clc1ccccc1CN1CCC(Cc2ccccc2)CC1	-0.0513
O=C1CN(C(=O)CSc2nc3cc(Cl)ccc3c(=O)n2Cc2ccccc2)c2ccccc2N1	7.11 (active)
CC(=O)N1CCN=C1SCc1ccc(Br)cc1	2.58
COc1cc(NC(=O)c2ccc(C)cc2)c(OC)cc1NC(=O)CN1CCCCC1	2.37
COCc1nnc(NC(=O)c2ccc(S(=O)(=O)N3CCCCCC3)cc2)o1	-0.164
CNC(=O)CCCCCNS(=O)(=O)c1ccc(C)cc1	0.0156
O=C(CSc1nc2c(c(C(F)(F)F)n1)CCc1ccccc1-2)NCc1ccccc1	0.257
O=C1c2ccccc2NC(c2cn[nH]c2-c2ccccc2)N1O (stereo not given)	-0.0761
C=CCn1c(SCC(=O)NCc2ccco2)nc2sc(C)c(C)c2c1=O	-0.948
C=CCNc1cnn(CC(C)=O)c(=O)c1Br	-0.0909
Cc1cccc(C(=O)Oc2csc(=S)n2C(=O)c2cccc(C)c2)c1	0.282
COc1ccc(NC(=O)Nc2cc(C)ccc2OC)cc1	2.83
N=c1sccn1CC(=O)Nc1ccc(S(=O)(=O)N2CCOCC2)cc1	2.19
CCCNc1c(N)c(=O)oc2ccccc12	-1.25

SMILES	z-score
Cc1cccc(NC(=S)N/C(=N/S(=O)(=O)c2ccccc2)c2ccccc2)c1	1.97
Cn1c(/C=N/NC(=O)c2ccccc2)nc2ccccc21	0.298
CC(C)(C)NC(=O)CN1CCC(O)(c2ccccc2)CC1	-0.263
CN(C)C(CNC(=O)CCCc1c[nH]c2ccccc12)c1ccco1 (stereo not given)	-0.0945
CNC(=O)c1ccc2nc(NC(C)=O)sc2c1	8.42 (active)
COc1ccc(NC(=O)Cn2nnc(-c3ccccc3F)n2)cc1Cl	0.202
O=C1NCCN1C(=O)c1ccccc1F	0.555
CC(=O)Nc1ccc(SCC(=O)c2cc(C)n(CC(F)(F)F)c2C)cc1	0.0826
CCc1ccc(OCC(=O)N/N=C/c2ccc(OS(=O)(=O)c3ccc(C)cc3)c(OC)c2)cc1	-0.212
COc1ccc(CNC(=O)c2ccc(-c3ccccc3)cc2)cc1	-0.113
COc1ccc(C2(CNC(C)=O)CCOCC2)cc1OC	0.1
O=C(O)c1ccccc1NC(=S)NC(NC(=O)c1ccccc1[N+](=O)[O-])C(Cl)(Cl)Cl (stereo not given)	-0.103
COc1ccccc1NC(=O)Cc1c(F)cccc1Cl	-0.193
O=C(/N=C1/c2ccccc2CN1c1ccccc1)Nc1ccccc1	-0.236
CC(C)COP(=O)(c1ccc(N(C)C)cc1)C(O)c1ccccn1 (stereo not given)	0.147
COc1ccccc1C(=O)Nc1nnc(-c2ccc3c(c2)CCCC3)o1	-0.536
CCN1CNC(=S)N(c2ccccc2OC)C1	-0.242
O=C(/C=C/c1ccc(S(=O)(=O)N2CCOCC2)cc1)NCc1ccccc1	-0.687
CN1CCN(C(=O)c2ccc(-c3nn(C)c(=O)c4ccccc34)cc2)CC1	-0.877
CC1CCN(c2ccc(NC(=S)NC(=O)c3ccc(-c4cccc([N+](=O)[O-])c4)o3)cc2)CC1	-0.0494
CC(C)(C)c1ccc(OCc2ccc(C(=O)N/N=C3\CC4CC=CC34)cc2)cc1 (stereo not given)	-0.0236
O=C(c1ccccc1CCc1ccccc1)N1CCN(c2ccccn2)CC1	2.38

SMILES	z-score
Cc1ccc(NC(=O)c2csnn2)c(C)c1	0.804
O=c1[nH]cnc2c1nc(SCc1ccccc1)n2C1OC(CO)C(O)C1O (stereo not given)	1.45
COC(=O)c1ccccc1NC(=S)N(Cc1ccc2c(c1)OCO2)Cc1cc2ccc(C)cc2[nH]c1=O	0.26
NC(=O)C1CCN(c2ccc(C(F)(F)F)cc2[N+](=O)[O-])CC1	0.0305
Cc1cc2occ(CC(=O)NC3CCCc4ccccc43)c2cc1C (stereo not given)	0.0042
O=C(CCc1ccc(S(=O)(=O)N2CCOCC2)cc1)N1CCCC1	2.62
COc1cccc(C2C3=C(CC(C)(C)CC3=O)Nc3cc4c(cc32)OCO4)c1 (stereo not given)	2.12
Brc1ccc(NCc2cccc3ccccc23)nc1	-0.475
COC(=O)Cc1c[nH]c2cccc(OCC(O)CN(Cc3ccccc3)C(C)C)c12 (stereo not given)	0.637
O=C(Nc1ccccc1N1CCOCC1)C1CCN(S(=O)(=O)c2cccc(C(F)(F)F)c2)CC1	-0.294
CCOc1ccc(N=CC2=C(O)CC(C)(C)CC2=O)cc1	0.649
O=C(c1cn(-c2ccccc2)nc1-c1cccs1)N(CCO)Cc1ccccc1	-0.178
O=C(NCCCc1ccccc1)Nc1cccc(Cl)c1	2.01
O=S(=O)(c1ccccc1Cl)N1CCCC(c2nc(-c3cccnc3)no2)C1 (stereo not given)	2.62
O=C(CCc1ccccc1)NNC(=O)c1ccc(NC(=O)c2ccccc2)cc1	0.0748
Cc1ccccc1N1C(=O)C(Oc2ccc(Cl)cc2)C1CNC(C)(C)C (stereo not given)	0.46
CSc1nc2ccccc2cc1/C=C(\C#N)c1cccc(Cl)c1	0.938
O=C(/C=C/N1CCOCC1)c1ccc(-c2ccccc2)cc1	-0.364
CCC(CC)C(=O)N1CCN(Cc2ccc3c(c2)OCO3)CC1	-0.17
COC(=O)c1ccc(NC(=O)CSc2nnc(COc3ccccc3)n2C)cc1	11.8 (active)
Cc1cccc(-n2c(-c3ccco3)nc3nc4ccccc4nc32)c1	-0.0341
Cc1ccccc1NC(=O)CSc1nc(COc2ccccc2)nc2ccccc12	0.264

SMILES	z-score
COC(=O)C1(O)CC(C(C)C)=NN1C(=O)c1ccc(Cl)cc1 (stereo not given)	0.417
COC(=O)c1c(NC(=O)COC(=O)[C@@H](NS(=O)(=O)c2ccc(C)cc2)C(C)C)sc2c1CCC2	2.02
CC1=NN(C(N)=S)C(=O)C1N=Nc1ccc(C)cc1C (stereo not given)	13.2 (active)
Cn1c(=O)oc2cc(S(=O)(=O)N3CCCC(C(=O)N4CC=C(c5ccccc5)CC4)C3)ccc21 (stereo not given)	1.18
CCOC(=O)N1CCC(N2C(=O)c3ccccc3C2Nc2ccc3c(C)cc(=O)oc3c2)CC1 (stereo not given)	4.01 (active)
CC(C)CNS(=O)(=O)c1ccc(OCC(=O)Nc2ccc3c(c2)OCO3)c(Cl)c1	-0.19
Cn1c(C(=O)NCCCN2CCCCCC2)cc2c(=O)n(C)c3ccccc3c21	2.52
COc1cccc(CNC(=O)Cc2nc3nc(C)cc(C)n3n2)c1	-0.187
COc1cc2cc(C(N)=O)c(N)nc2cc1OC	-0.0702
O=C(CSc1nc(-c2ccccc2)c(-c2ccccc2)[nH]1)NCc1ccco1	-0.317
Cc1ccsc1-c1n[nH]c(=S)n1C1CCCCC1	0.261
O=C(Nc1ccc2c3c(cccc13)CC2)c1ccco1	0.0277
O=[N+]([O-])c1cc(/C=N/Nc2nc(N3CCOCC3)nc(N3CCOCC3)n2)ccc1Cl	-0.222
O=C(c1ccccc1-c1ccccc1)N1CCN(c2ccccn2)CC1	-0.0481
CCC(C)c1c(O)nc(SCC(=O)N2CCOCC2)[nH]c1=O (stereo not given)	2.93
CC(Sc1ccc(Cl)cc1)C(=O)Nc1ccc(S(=O)(=O)N2CCOCC2)cc1 (stereo not given)	0.967
Cc1ccc(-n2c(SCC(=O)Nc3cccc(S(=O)(=O)NC4=NCCCCC4)c3)nc3ccccc3c2=O)cc1	-0.48
COC(=O)C(NNc1ccccc1)(NC(=O)c1cccc(F)c1)C(F)(F)F (stereo not given)	-0.19
CSc1ccccc1NC(=O)C1CC(c2ccccc2O)=NO1 (stereo not given)	-0.288
CCOc1ccc(CNc2ncnc(N)n2)cc1	-0.398
Cc1cc([N+](=O)[O-])ccc1NC(=O)Cc1ccc(F)cc1	-0.108
Cc1ccc(C(=O)CNc2cccc(Cl)c2)cc1	-0.0331
